Source: PubChem BioAssay (EPA / NIEHS)
Calls of active or inactive are those of the source. The calls were made as follows: active = hit-call score of the fitted dose curve at least 0.9, where 1 is the maximum; inactive = score below 0.9.

biological target: Nuclear respiratory factor 1 (Homo sapiens) (UniProt Q16656); assay: ATG_NRF1_CIS: Attagene CIS-FACTORIAL HepG2 Assay for human Nuclear Respiratory Factor 1 (NRF1) Orphan Gene (AID 2282987); conditions: HepG2 NRF1 cis-element reporter, Attagene multiplex; actives raise or lower the signal
Procedure: ATG_CIS is a cell-based, multiplexed-readout assay that uses HepG2, a human liver cell line, with measurements taken at 24 hours after chemical dosing in a 24-well plate.ATG_NRF1_CIS is one of 52 assay component(s) measured or calculated from the ATG_CIS assay. It is designed to make measurements of mRNA induction, a form of inducible reporter, as detected with fluorescence intensity signals by Reverse transcription polymerase chain reaction (RT-PCR) and Capillary electrophoresis technology.Data from the assay component ATG_NRF1_CIS was analyzed into 1 assay endpoint. This assay endpoint, ATG_NRF1_CIS, was analyzed with bidirectional fitting relative to DMSO as the negative control and baseline of activity. Using a type of inducible reporter, measures of mRNA for gain or loss-of-signal activity can be used to understand the reporter gene at the transcription factor-level as they relate to the gene NRF1. Furthermore, this assay endpoint can be referred to as a primary readout, because this assay has produced multiple assay endpoints where this one serves a reporter gene function. To generalize the intended target to other relatable targets, this assay endpoint is annotated to the dna binding intended target family, where the subfamily is nuclear respiratory factors.
Human liver HepG2 cells are transiently transfected with multiple reporter transcription units (MRTUs) in 6-well plates using FuGene 6 reagent (Roche; 3 ml FuGene/1 mg DNA). The MRTU constructs are regulated by a cis-regulating element (promoter). […] A major difference between the CIS and TRANS system is that in CIS activities of endogenous TFs are measured, whereas the TRANS assay evaluates changes in activities of exogenous, chimeric NR-Gal4 proteins. […] At the end of 24 hour incubation, total RNA was isolated using TriZol reagent (Invitrogen). The isolated RNA is then reverse-transcribed using oligo(dT) primer and Mo-MLV reverse transcriptase (Invitrogen) with DNAse I (Ambion) treatment for 30 min. The one-tenth of the produced cDNA was amplified by PCR using Taq DNA polymerase (Invitrogen) and two reporter sequence-specific primers. The PCR products were fluorescently labeled by primer extension with 6-arboxyfluorescein (6-FAM) 5'-labeled reporter sequence-specific primer (2 min at 95 C, 20 s at 68 C and 10 min at 72 C) and these products were digested with 5U of HpaI (New England Biolabs) for 2h at 37 C. The fragments were purified using Qiaquick PCR columns (Qiagen), analyzed on an ABI 3130xL genetic analyzer (Applied Biosystems) with peak positions identified by using a set of X-rhodamine (ROX)-labeled MapMarker1000 molecular weight standards (BioVentures). The raw capillary electrophoresis data was processed using Attagraph software (Attagene).

Chain of Nuclear respiratory factor 1 (Homo sapiens) (Q16656 whole entry, looked up): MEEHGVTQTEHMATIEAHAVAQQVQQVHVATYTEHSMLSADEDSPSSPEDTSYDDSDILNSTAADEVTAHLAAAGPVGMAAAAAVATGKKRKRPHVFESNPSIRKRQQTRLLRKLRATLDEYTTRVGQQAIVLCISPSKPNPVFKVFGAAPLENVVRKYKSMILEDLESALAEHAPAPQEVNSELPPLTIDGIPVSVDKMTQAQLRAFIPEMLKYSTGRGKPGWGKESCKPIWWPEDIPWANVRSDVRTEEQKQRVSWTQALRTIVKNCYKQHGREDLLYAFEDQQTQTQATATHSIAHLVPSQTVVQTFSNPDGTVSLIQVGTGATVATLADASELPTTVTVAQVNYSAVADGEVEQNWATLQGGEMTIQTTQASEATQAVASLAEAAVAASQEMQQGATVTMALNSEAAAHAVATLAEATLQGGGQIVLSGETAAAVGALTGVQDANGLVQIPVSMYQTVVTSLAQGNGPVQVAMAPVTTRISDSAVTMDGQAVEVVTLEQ

| Structure (SMILES) | outcome | AC50 |
| --- | --- | --- |
| Nc1c(Cl)cc(Cl)cc1[N+](=O)[O-] | inactive | – |
| CC1(C)CCC[C@]2(C)[C@H]3CCO[C@]3(C)CC[C@@H]12 | inactive | – |
| CCCCC(CC)C(=O)OC(C)C (stereo not given) | inactive | – |
| CC(C)C[C@H](NC(=O)OCC1c2ccccc2-c2ccccc21)C(=O)O | inactive | – |
| COC(CC(C)CCCC(C)(C)O)OC (stereo not given) | inactive | – |
| NCCNc1cccc2ccccc12 | inactive | – |
| CCOC(=O)CC(C)O (stereo not given) | inactive | – |
| CCCCCCC(O)CCCCCCCCCCC(=O)O (stereo not given) | inactive | – |
| CCCC[O][Al]([O]CCCC)[O]CCCC | inactive | – |
| COC(=O)C=C(C)CCC=C(C)C | inactive | – |
| CCCCCCCCC=CCCCCCCCC1=NCCN1CCO | inactive | – |
| c1ccc(CN(Cc2ccccc2)Cc2ccccc2)cc1 | inactive | – |
| CC(O)C1CCCCC1 (stereo not given) | inactive | – |
| CC=CC=CCOC(=O)C(C)C | inactive | – |
| C=CC(=O)OCCC#N | inactive | – |
| CCOc1ccc(NC(=O)CC(C)=O)cc1 | inactive | – |
| O=C(O)COCC(=O)O | inactive | – |
| CCc1ccc(O)cc1 | inactive | – |
| CC1=CC[C@@]23C[C@@H]1C(C)(C)[C@@H]2CC[C@H]3C | inactive | – |
| CC(=O)C1(C)CC2=C(CCCC2(C)C)CC1C (stereo not given) | inactive | – |

| Structure (SMILES) | outcome | AC50 |
| --- | --- | --- |
| OCCOCCN1CCN(C2=Nc3ccccc3Sc3ccccc32)CC1 | inactive | – |
| C=CCCCCCCCCCC | inactive | – |
| C=CCOC(=O)CCCCCC | inactive | – |
| CCCCC1(COC(=O)CCC(=O)O)C(=O)N(c2ccccc2)N(c2ccccc2)C1=O | inactive | – |
| Cc1cc(=O)oc2cc(N(C)C)ccc12 | inactive | – |
| OCC(O)c1ccccc1 (stereo not given) | inactive | – |
| COc1cc(C(C)C)ccc1C | inactive | – |
| C=C(C)C(=O)OCCOCCOCCOC(=O)C(=C)C | inactive | – |
| O=C(O)CCCCCCCCCCCC(=O)O | inactive | – |
| CC(Oc1cc(Cl)ccc1Cl)C(=O)O (stereo not given) | inactive | – |
| O=C(Nc1ccc2c(c1)Cc1ccccc1-2)C(F)(F)F | inactive | – |
| CCCCCCCCCCCCCCCC(=O)OC/C=C(C)/C=C/C=C(C)/C=C/C1=C(C)CCCC1(C)C | inactive | – |
| Nc1ccc2cc(S(=O)(=O)O)cc(O)c2c1N=Nc1ccccc1C(F)(F)F | inactive | – |
| CC(=O)CC(=O)Nc1ccccc1 | inactive | – |
| CCCCCCCCCC(=O)OC | inactive | – |
| CC(C)(C)OC(=O)c1ccc(O)cc1 | inactive | – |
| CCCCN(CCCC)C(=O)N(CCCC)CCCC | – | 40.2 µM (active) |
| C[C@@H]1CCN(C(=O)[C@H](CCCN=C(N)N)NS(=O)(=O)c2cccc3c2NC[C@H](C)C3)[C@@H](C(=O)O)C1 | inactive | – |
| Cc1[nH]c(=O)c(C#N)cc1-c1ccncc1 | inactive | – |
| CC(=O)CC(=O)Nc1ccc(C)cc1C | inactive | – |
